{"source": "the antibiotic and cytotoxicity screens of Wong et al. (2023)", "note": "Screen size: about 39,000 compounds; about 3,300 (8.5%) were called active. What follows is part of a selection rich in actives, with near analogues and random picks from the rest.", "data": [{"tested_on": "HepG2", "test": "cytotoxicity call (relative viability < 0.9)", "conditions": "10 µM", "values": [{"smiles": "C[C@@H]1CCCCO[C@@H](CN(C)Cc2ccc(Cl)c(Cl)c2)[C@@H](C)CN([C@@H](C)CO)C(=O)c2cc(NC(=O)Nc3ccc(C(F)(F)F)cc3)ccc2O1", "cytotoxicity call": "inactive"}, {"smiles": "Cn1ccc2ccc(CN)cc21", "cytotoxicity call": "inactive"}, {"smiles": "C#CCCCCCCCCCCC[C@H](O)C[C@H](O)COC(C)=O.C=CCCCCCCCCCCC[C@H](O)C[C@H](O)COC(C)=O", "cytotoxicity call": "inactive"}, {"smiles": "COc1ccc(S(=O)(=O)N(C)C[C@@H]2OCCCC[C@H](C)Oc3ccc(NC(=O)Nc4ccccc4)cc3C(=O)N([C@H](C)CO)C[C@@H]2C)cc1", "cytotoxicity call": "inactive"}, {"smiles": "C[C@H]1CCCCO[C@@H](CN(C)C(=O)Nc2cccc3ccccc23)[C@@H](C)CN([C@@H](C)CO)C(=O)c2cc(NS(=O)(=O)c3ccc(Cl)cc3)ccc2O1", "cytotoxicity call": "inactive"}, {"smiles": "COc1ccc(S(=O)(=O)N(C)C[C@@H]2OCCCC[C@@H](C)Oc3ccc(NS(=O)(=O)c4ccc(Cl)cc4)cc3C(=O)N([C@@H](C)CO)C[C@H]2C)cc1", "cytotoxicity call": "active"}, {"smiles": "CC1CCN(C(=O)N2c3ccccc3Sc3ccccc32)CC1", "cytotoxicity call": "inactive"}, {"smiles": "O=C(NCCC1=CCCCC1)c1sc2ccccc2c1Cl", "cytotoxicity call": "inactive"}, {"smiles": "N=c1cc(N2CCCCC2)nc(N)n1OS(=O)(=O)O", "cytotoxicity call": "inactive"}, {"smiles": "C[C@H]1CN([C@@H](C)CO)S(=O)(=O)c2ccc(-c3ccncc3)cc2O[C@H]1CN(C)S(=O)(=O)c1ccccc1F", "cytotoxicity call": "inactive"}, {"smiles": "O=C(C[C@H]1CC[C@@H]2[C@H](COC[C@@H](O)CN2S(=O)(=O)c2ccccc2F)O1)NCc1ccccc1Cl", "cytotoxicity call": "inactive"}, {"smiles": "C[C@@H]1CCCCO[C@H](CN(C)S(=O)(=O)c2ccc(F)cc2)[C@@H](C)CN([C@@H](C)CO)C(=O)c2cc(NC(=O)Cc3ccccc3)ccc2O1", "cytotoxicity call": "active"}, {"smiles": "C[C@H](CO)N1C[C@H](C)[C@H](CN(C)Cc2ccc(Oc3ccccc3)cc2)Oc2ccc(NC(=O)Cc3cn(C)c4ccccc34)cc2C1=O", "cytotoxicity call": "active"}, {"smiles": "COc1ccc(C=CC(=O)O)cc1OC", "cytotoxicity call": "inactive"}, {"smiles": "COc1ccc(-c2csc(C(C#N)=C3CCCCC3)n2)cc1", "cytotoxicity call": "inactive"}, {"smiles": "COc1ccccc1CNC(=O)C[C@@H]1C[C@H]2c3cc(NS(=O)(=O)c4ccc(F)cc4)ccc3O[C@H]2[C@@H](CO)O1", "cytotoxicity call": "inactive"}, {"smiles": "C[C@H]1CN([C@@H](C)CO)C(=O)c2cccc(NC(=O)Nc3cccc4ccccc34)c2O[C@H]1CN(C)C(=O)NC1CCCCC1", "cytotoxicity call": "inactive"}, {"smiles": "C=CCC[C@@H](Cc1ccc(F)cc1)C(=O)OC[C@@H](NC(=O)[C@@H](CC=C)CC(=O)N[C@@H](CO)Cc1ccccc1)C(C)(C)C", "cytotoxicity call": "inactive"}, {"smiles": "C[C@@H]1CN([C@H](C)CO)C(=O)Cc2cc(NC(=O)Nc3ccc4c(c3)OCO4)ccc2O[C@H]1CN(C)S(=O)(=O)c1cn(C)cn1", "cytotoxicity call": "inactive"}, {"smiles": "O=C(C[C@H]1CC[C@H]2[C@@H](COC[C@H](O)CN2Cc2ccccc2F)O1)N[C@H]1CCN(Cc2ccccc2)C1", "cytotoxicity call": "inactive"}, {"smiles": "COc1ccc(S(=O)(=O)Nc2ccc3c(c2)CC(=O)N([C@@H](C)CO)C[C@H](C)[C@@H](CN(C)S(=O)(=O)c2ccccc2)O3)cc1", "cytotoxicity call": "inactive"}, {"smiles": "CC(C)(C(=O)O)c1ccc(C(O)CCCN2CCC(C(O)(c3ccccc3)c3ccccc3)CC2)cc1.Cl", "note": "(stereo not drawn)", "cytotoxicity call": "inactive"}, {"smiles": "C[C@H](CO)N1C[C@H](C)[C@H](CN(C)S(=O)(=O)c2ccc(Cl)cc2)OCCCC[C@H](C)Oc2ccc(NS(=O)(=O)c3ccc(Cl)cc3)cc2C1=O", "cytotoxicity call": "active"}, {"smiles": "COc1ccc(CN(C)C[C@@H]2OCCCC[C@@H](C)Oc3ccc(NS(=O)(=O)c4ccc(OC)cc4)cc3C(=O)N([C@H](C)CO)C[C@@H]2C)cc1", "cytotoxicity call": "inactive"}, {"smiles": "C[C@H](CO)N1C[C@H](C)[C@H](CN(C)Cc2ccc(C(F)(F)F)cc2)OCCCC[C@H](C)Oc2ccc(NS(=O)(=O)c3cn(C)cn3)cc2C1=O", "cytotoxicity call": "inactive"}, {"smiles": "C[C@H]1CN([C@@H](C)CO)C(=O)c2cccc(NS(=O)(=O)c3cn(C)cn3)c2O[C@H]1CN(C)C(=O)NC1CCCCC1", "cytotoxicity call": "inactive"}, {"smiles": "C[C@@H]1CCCCO[C@H](CN(C)C(=O)Nc2cccc3ccccc23)[C@H](C)CN([C@@H](C)CO)C(=O)c2cc(NC(=O)Nc3ccc(C(F)(F)F)cc3)ccc2O1", "cytotoxicity call": "active"}, {"smiles": "COc1cccc(C#Cc2ccc([C@@H]3[C@@H](CO)N4C(=O)CN(S(=O)(=O)c5ccccc5C)C[C@H]34)cc2)c1", "cytotoxicity call": "inactive"}, {"smiles": "C[C@@H]1CN([C@H](C)CO)C(=O)c2cc(NC(=O)c3ccccc3)ccc2O[C@@H](C)CCCCO[C@H]1CN(C)C(=O)Nc1cccc2ccccc12", "cytotoxicity call": "active"}, {"smiles": "C[C@@H]1CN([C@H](C)CO)C(=O)c2cc(NC(=O)Nc3ccc(F)cc3)ccc2O[C@H]1CN(C)Cc1ccc(Cl)c(Cl)c1", "cytotoxicity call": "inactive"}, {"smiles": "CCOC(=O)N(C)C[C@H]1OCc2cn(nn2)CCCC(=O)N([C@H](C)CO)C[C@@H]1C", "cytotoxicity call": "inactive"}, {"smiles": "CNC[C@@H]1Oc2cc(C#CCN(C)C)ccc2S(=O)(=O)N([C@H](C)CO)C[C@@H]1C", "cytotoxicity call": "inactive"}, {"smiles": "NCc1ccc(C(=O)N2CCCCC2)cc1", "cytotoxicity call": "inactive"}, {"smiles": "C[C@@H]1CCCCO[C@@H](CN(C)C(=O)NC2CCCCC2)[C@@H](C)CN([C@@H](C)CO)C(=O)c2cc(NS(=O)(=O)c3cccs3)ccc2O1", "cytotoxicity call": "inactive"}, {"smiles": "Cc1ccc(S(=O)(=O)N(C)C[C@@H]2OCCCC[C@@H](C)Oc3ccc(NC(=O)NC4CCCCC4)cc3C(=O)N([C@@H](C)CO)C[C@H]2C)cc1", "cytotoxicity call": "inactive"}, {"smiles": "Cc1noc(C)c1NC(=O)N(C)C[C@@H]1OCCCC[C@H](C)Oc2ccc(NC(=O)c3ccccc3)cc2C(=O)N([C@@H](C)CO)C[C@H]1C", "cytotoxicity call": "inactive"}, {"smiles": "Cc1cc(C(=O)Nc2cccc3c2O[C@H](CN(C)S(=O)(=O)c2ccc(Cl)cc2)[C@@H](C)CN([C@@H](C)CO)C3=O)n(C)n1", "cytotoxicity call": "inactive"}, {"smiles": "COc1ccc(S(=O)(=O)N(C)C[C@@H]2Oc3ccc(NS(=O)(=O)c4ccccc4)cc3C(=O)N([C@@H](C)CO)C[C@@H]2C)cc1", "cytotoxicity call": "inactive"}, {"smiles": "Nc1ccc(-n2cc(CCC(=O)NO)nn2)cc1", "cytotoxicity call": "inactive"}, {"smiles": "O=S1(=O)[C@@H]2C[C@H]3C=CC2(CN1C1CC1)O3", "cytotoxicity call": "inactive"}, {"smiles": "C[C@H](CO)N1C[C@H](C)[C@@H](CN(C)Cc2ccc(Cl)c(Cl)c2)Oc2ccc(NC(=O)Nc3ccc(F)cc3)cc2CC1=O", "cytotoxicity call": "active"}, {"smiles": "C[C@H]1CN([C@@H](C)CO)C(=O)c2cc(NC(=O)Nc3ccc4c(c3)OCO4)ccc2O[C@H]1CN(C)Cc1ccc(-c2ccccc2)cc1", "cytotoxicity call": "inactive"}, {"smiles": "C[C@@H]1CCCCO[C@@H](CN(C)Cc2ccc(C(=O)O)cc2)[C@@H](C)CN([C@@H](C)CO)C(=O)c2cc(NS(=O)(=O)c3ccc(F)cc3)ccc2O1", "cytotoxicity call": "inactive"}, {"smiles": "C[C@H](CO)N1C[C@H](C)[C@H](CN(C)Cc2ccc(C(F)(F)F)cc2)OCCCC[C@H](C)Oc2ccc(NC(=O)c3ccccc3)cc2C1=O", "cytotoxicity call": "inactive"}, {"smiles": "COCCOC(=O)N1C(=O)[C@@]2(c3cc(C#Cc4ccc(OC)cc4)ccc31)[C@H](C(=O)N1CCCCCCC1)[C@H]1C(=O)O[C@H](c3ccccc3)[C@H](c3ccccc3)N1[C@@H]2c1ccc(O)cc1", "cytotoxicity call": "inactive"}, {"smiles": "COc1ccc(NC(=O)Nc2ccc3c(c2)C(=O)N([C@H](C)CO)C[C@H](C)[C@H](CN(C)Cc2ccccc2)OCCCC[C@H](C)O3)cc1", "cytotoxicity call": "active"}, {"smiles": "O=C(C[C@H]1CC[C@@H]2[C@H](COC[C@H](O)CN2C(=O)c2ccc(F)cc2)O1)NCCCN1CCOCC1", "cytotoxicity call": "inactive"}, {"smiles": "C[C@@H]1CCCCO[C@H](CN(C)Cc2ccncc2)[C@H](C)CN([C@H](C)CO)C(=O)c2cc(NC(=O)Nc3ccc(C(F)(F)F)cc3)ccc2O1", "cytotoxicity call": "active"}, {"smiles": "C[C@H](CO)N1C[C@H](C)[C@H](CN(C)C(=O)Nc2ccc3c(c2)OCO3)OCCCC[C@H](C)Oc2ccc(NC(=O)Nc3ccccc3)cc2C1=O", "cytotoxicity call": "inactive"}, {"smiles": "CC(C)NC(=O)[C@H]1CC[C@@H](n2c(NC(=O)c3ccc(F)cc3)nc3ccc(CN4CCC(C(C)(C)O)CC4)cc32)CC1", "cytotoxicity call": "active"}, {"smiles": "C[C@@H]1CN([C@@H](C)CO)C(=O)Cc2cc(NC(=O)Nc3ccc(C(F)(F)F)cc3)ccc2O[C@@H]1CN(C)CC1CCCCC1", "cytotoxicity call": "active"}, {"smiles": "CCN(CC)CCNC(=O)c1c(C)[nH]c(/C=C2/C(=O)Nc3ccc(-c4csc(-c5ccccc5)n4)cc32)c1C", "cytotoxicity call": "active"}, {"smiles": "C[C@H](CO)N1C[C@H](C)[C@@H](CN(C)S(=O)(=O)c2ccc(F)cc2)Oc2ccc(NS(=O)(=O)c3cn(C)cn3)cc2C1=O", "cytotoxicity call": "inactive"}, {"smiles": "CN(C)Cc1c(C(=O)N/N=C/c2ccncc2)nnn1-c1nonc1N", "cytotoxicity call": "active"}, {"smiles": "C[C@H](CO)N1C[C@H](C)[C@@H](CN(C)Cc2ccc(Cl)c(Cl)c2)Oc2ccc(NC(=O)CCCCCC(=O)Nc3ccccc3N)cc2CC1=O", "cytotoxicity call": "inactive"}, {"smiles": "C[C@H]1CN([C@@H](C)CO)C(=O)c2cccc(NS(=O)(=O)c3ccc(Cl)cc3)c2O[C@@H]1CN(C)Cc1ccc(C(=O)Nc2ccccc2N)cc1", "cytotoxicity call": "inactive"}, {"smiles": "C[C@@H]1CN([C@H](C)CO)C(=O)c2cccc(NC(=O)Nc3ccc(F)cc3)c2O[C@@H]1CN(C)Cc1ccc(Oc2ccccc2)cc1", "cytotoxicity call": "active"}, {"smiles": "Cc1ccc(CCSc2ccc(Cl)c(Cl)c2)cn1", "cytotoxicity call": "active"}, {"smiles": "C[C@@H]1CCCCO[C@H](CN(C)Cc2ccc(Cl)c(Cl)c2)[C@@H](C)CN([C@H](C)CO)C(=O)c2cc(NC(=O)NC3CCCCC3)ccc2O1", "cytotoxicity call": "inactive"}, {"smiles": "O=C1C=CC(=O)N1", "cytotoxicity call": "active"}]}]}
